# The full list was thinned out, with hits kept by preference.
# GPT2 inh – inhibitors of human GPT2 alanine aminotransferase; Recombinant GPT2, coupled pyruvate oxidase/HRP Amplex Red fluorescence; Potency, µM (titrated, usually from 57.7 µM), inactives show at the highest dose activity change, negative = inhibition, most hits filed as inhibitors; hit rate 0.25% among 100,000; active = well fitted inhibition curve with a large enough effect; note: nearly all actives have a fitted effect of over 60% in size
#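 Fluorescence of coupled pyruvate oxidase/HRP/Amplex Red system (50uM Amplex, 30 min, dark) reports pyruvate formed by GPT2. Enzyme reaction: 10ng/uL GPT2, 2mM L-alanine, 250uM a-KG, 30 min room temperature, pH 7.5; 50uM AOA control.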
# An asterisk follows results filed as active; i = inactive; [ ] = another dose, or the depositor's remark. % is set by controls: 0 for no effect and ±100 for the full control effect; potency is the fitted concentration of half-maximal effect.
SMILES,GPT2 inh
CC(C)[C@H]1C(=O)N[C@H](CO)Cc2c[nH]c3cccc(c23)N1C,15.3µM*
COC1CC(OC2CCC3(C=O)C(CCC4C3CCC3(C)C(C5=CC(=O)OC5)CCC43O)C2)OC(C)C1OC1OC(CO)C(O)C(O)C1O (stereo not given),2.9%[17.1 µM]
CN1CCN(C(=O)Cc2c[nH]c3ncc(-c4ccccc4Oc4ccccc4)cc23)CC1,-0.9%[88.5 µM]
NCC(O)c1cc(O)c(O)cc1F (stereo not given),10µM*
COc1ccc2c3c1O[C@H]1[C@H](O)CC[C@H]4[C@@H](C2)N(C)CC[C@@]341,-1.7%[88.5 µM]
CCOC(=O)[C@H]1CN(C(=O)COc2ccccc2)[C@]2(C)C(=O)N(CC3CC3)c3ccccc3[C@H]12,1.8%[27.3 µM]
CC(C)=CCC[C@]1(C)C=Cc2c(O)c3c(c(CC=C(C)C)c2O1)O[C@]12C(=C[C@@H]4CC1C(C)(C)O[C@@]2(C/C=C(/C)C(=O)O)C4=O)C3=O,i
CN1CC[C@]23c4c5ccc(O)c4O[C@H]2[C@@H](O)C=C[C@H]3[C@H]1C5,28.2µM*
CCOC(=O)[C@H]1CN(C(=O)OCC(C)(C)C)[C@]2(C)C(=O)N(CC3CC3)c3ccccc3[C@H]12,-0.8%[27.3 µM]
COc1cc2c(cc1OC1CCCC1)NC(=O)C21CCN(c2cnccn2)CC1,2.9%[88.5 µM]
COc1ccc(CC(=O)N2CCN(Cc3ccccc3-c3ccc(C)c(Cl)c3)CC2)cc1,i
COc1ccc2c3c1O[C@H]1[C@@H](O)C=C[C@H]4[C@@H](C2)N(C)CC[C@@]341,i
CCOC(=O)[C@H]1CN(C(=O)CC2CCCC2)[C@]2(C)C(=O)Nc3ccccc3[C@H]12,-18.7%[27.3 µM]
CCOC(=O)[C@H]1CN(C(=O)c2cc3ccccc3s2)[C@]2(C)C(=O)N(CC3CC3)c3ccccc3[C@H]12,i
CCCCOC(=O)N1C[C@H](C(=O)OCC)[C@H]2c3ccccc3N(CC3CC3)C(=O)[C@]21C,-9.7%[27.3 µM]
